Screening results from PubChem BioAssay.
A selection: hits, their analogues and other compounds. The true share with any hit is near 2.8%.
PAFAH1B3 FP inh = blocks human PAF acetylhydrolase 1B catalytic subunit 3. recombinant PAFAH1B3, FP-rhodamine probe, fluorescence polarization. inhibition, % at 3.39 µM. 340,000 compounds, 0.28% hits. AID 492972;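 active means inhibition above the screen-wide average of all tested compounds plus 3 SD, cut at about 25% in these data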
Target sequence (Q15102 whole entry, looked up): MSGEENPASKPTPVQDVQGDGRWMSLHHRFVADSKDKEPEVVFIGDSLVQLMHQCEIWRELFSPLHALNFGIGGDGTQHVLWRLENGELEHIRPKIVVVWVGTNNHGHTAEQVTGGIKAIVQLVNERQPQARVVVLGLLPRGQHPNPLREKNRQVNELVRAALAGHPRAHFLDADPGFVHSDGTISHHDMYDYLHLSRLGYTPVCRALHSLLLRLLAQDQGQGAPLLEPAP
pPAFAH FP inh = pPAFAH (human) enzyme inhibition; Q13093; recombinant pPAFAH, FP-rhodamine probe fluorescence polarization; inhibition, % at 3.39 µM; 330,000 compounds, 1.5% hits; AID 463082;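 active means inhibition above the mean inhibition across the screen plus 3 SD, cut at about 25% in these data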;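 further: inhibitors block binding of the rhodamine activity-based probe so polarization drops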
PME-1 inh = PME-1 (human) inhibition | inhibition, % at 5.9 µM | recombinant PME-1, FP-Rh probe fluorescence polarization | AID 2130 | Q9Y570 | 320,000 compounds, 0.53% hits;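 active means inhibition above the campaign mean of all compounds plus 3 SD, cut at about 26% in these data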;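 further: competitive labeling of PME-1 active site by serine hydrolase directed probe; inhibitors block probe labeling so polarization falls and inhibition rises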
PAFAH2 inh = inhibitors of human PAFAH2 | recombinant PAFAH2, FP-rhodamine activity probe, fluorescence polarization | Q99487 | 340,000 compounds, 0.99% hits | inhibition, % at 3.39 µM;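 active means inhibition above the mean over all tested compounds plus 3 SD, cut at about 30% in these data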;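 further: inhibitors block probe labeling of enzyme so polarization drops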
Fam108B counter = blocks mouse Fam108B hydrolase in RBBP9 counter-screen. recombinant Fam108B, FP-Rh probe fluorescence polarization. 300,000 compounds, 0.33% hits. inhibition, % at 9.51 µM;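 active means inhibition above the screen mean inhibition plus 3 SD, computed separately per campaign, cut at about 18% in these data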;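 further: inhibitors lower polarization as less probe binds the enzyme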
PAFAH1B2 FP inh = blocks human PAF acetylhydrolase 1b catalytic subunit 2; recombinant PAFAH1B2, FP-rhodamine activity probe, fluorescence polarization; inhibition, % at 3.39 µM; 340,000 compounds, 1.2% hits; AID 492953;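 active means inhibition above the mean of all tested compounds plus 3 SD, cut at about 24% in these data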
Numbers stand for hits; – = inactive; · = no result shown.

SMILES	PAFAH1B3 FP inh	pPAFAH FP inh	PME-1 inh	PAFAH2 inh	Fam108B counter	PAFAH1B2 FP inh
O=C(O)c1[nH]c2ccc(Cl)cc2c1CC(=O)N1CCN(c2ccccc2)CC1	–	–	–	–	–	24.5
Cc1nn(C(=O)c2cccnc2)c(C)c1Sc1ccc(Br)cc1	–	–	–	–	–	28
CCOC(=O)c1c(C)[nH]c(C(C)=NNC(=O)c2cccs2)c1C	–	–	·	–	·	–
Cc1ccc(CN2C(=O)CSC2c2ccccc2F)cc1 (configuration not stated)	–	–	–	–	–	–
CCOC(=O)C(C)On1c(-c2ccccc2)nc2ccc([N+](=O)[O-])cc21 (configuration not stated)	–	–	27.4	–	–	–
COc1ccc(NC(=O)CCSc2nc(C)cs2)cc1	–	–	–	–	–	–
Cc1nn(-c2ccccc2)c(Cl)c1C(=O)NCCCCNC(=O)c1c(C)nn(-c2ccccc2)c1Cl	–	–	–	–	–	–
Cc1ccccc1NS(=O)(=O)c1ccc(NC(=O)CSCc2ccc(Br)cc2)cc1	–	25.8	–	–	–	–
COC(=O)N1C(=O)[C@](c2ccccc2)(C2CCCCC2)N1C(=O)OC	–	–	71	–	–	–
Cc1onc(-c2ccc(Cl)cc2)c1-c1ccnn1S(=O)(=O)c1cccc(C(F)(F)F)c1	·	–	–	·	–	·
COc1cc(OC)cc(-c2c(-c3cccs3)c3cc(-c4ccc(SC)cc4)ccc3n2C)c1	–	–	–	–	·	–
Cc1c(OCC(=O)N[C@@H](CSCc2ccccc2)C(=O)O)ccc2c3c(c(=O)oc12)CCC3	–	·	·	–	·	24
CCN1CCN(CCNC(=O)c2ccc(/C=C3\Sc4ccccc4N(Cc4ccccc4F)C3=O)cc2)CC1	–	25	–	–	–	–
O=C(NCCNC(=O)c1ccccn1)c1ccc(-c2ccccc2)cc1	–	–	–	–	–	–
CCOc1cc(/C=N/N=C2/NC(=O)C(CC(=O)O)S2)ccc1OCc1ccc(Cl)cc1Cl (configuration not stated)	–	26	–	–	–	–
COc1ccc(-c2ccc(CCC(=O)O)n2Cc2ccco2)cc1	–	27.6	–	–	–	–
Nc1c(C(=O)Nc2ccccc2F)sc2nc(-c3ccco3)ccc12	–	31.2	36.5	–	–	–
CCOC(=O)c1c(N)sc(-c2ccccc2)c1C	–	34.3	–	–	–	–
COC(=O)N1C(=O)[C@](CC(C)C)(c2ccccc2)N1C(=O)OC	–	–	28	–	–	–
O=c1c(Sc2ccccc2)c(C(F)(F)F)[nH]n1-c1ccccc1	–	–	–	–	–	29
C[C@H](NS(=O)(=O)OCC(Cl)(Cl)Cl)C1CC1c1ccccc1 (some centres not stated)	–	26.1	–	–	–	31.8
CCOc1ccc(NC(=O)CCSc2ccc(C)cc2)cc1	–	–	–	–	–	24.8
Cc1cccc(-c2nnc(-c3cccc4ccccc34)o2)c1	–	·	·	–	·	–
COc1ccc(Oc2coc3cc(OC(=O)c4cccs4)ccc3c2=O)cc1	–	–	–	–	–	–
CC(=O)NN1C(=O)/C(=C\c2ccc(Br)o2)SC1=S	–	27.3	–	–	–	–
SMILES	PAFAH1B3 FP inh	pPAFAH FP inh	PME-1 inh	PAFAH2 inh	Fam108B counter	PAFAH1B2 FP inh
COc1ccc(C(=O)N2CCCCC2)cc1S(=O)(=O)Nc1ccccc1	–	33	–	–	–	–
CC1(C)CC2CC(C)(CN2S(=O)(=O)c2cccc(N)c2)C1 (configuration not stated)	–	–	–	–	–	24.2
COC(=O)C1CCN(C(=O)COC(=O)c2cc(-c3ccccc3)nc3ccc(OC)cc23)CC1	–	–	–	–	·	–
Cc1ccc(C)c(C(=O)C(C)Sc2nc3nn(-c4ccccc4)c(=O)c-3c3n2CCCCC3)c1 (configuration not stated)	–	–	–	–	–	–
CCSc1nc(-c2ccc(OC)cc2)n(-c2nc3ccccc3s2)n1	–	–	–	–	–	–
Cc1ccc(O)c(NC(=S)NC(=O)Cc2ccc(Cl)cc2)c1	–	–	–	–	–	–
N#Cc1c(N)sc(=S)c2c1CCN(Cc1ccccc1)C2	·	40	32	·	27	·
CCCCC(CC)CN1CN(CC(CC)CCCC)CC(C)(N)C1 (configuration not stated)	–	·	·	–	·	–
